# “And” between values parts separate entries of the source, which are not always exact repeats. Equal values may be shown once. Compounds without any hit were thinned out: in the full panel of roughly 79,000, 15% have a hit. Some compounds were tested as several samples or in several runs, with calls that do not always agree. The source made the active and inactive calls. Rule as the data show it: active = growth inhibition above about 70%; inactive = the rest.
# What was measured:
# [1] = NCI Yeast Anticancer Drug Screen. Data for the mec2-1 strain (AID 157); conditions: S. cerevisiae mec2-1 strain, stronger effect = higher value
# Outline: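 Growth inhibition is read against vehicle-treated controls after compound exposure of the mec2-1 yeast strain, which is defective in DNA damage repair or cell cycle control.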
# [2] = NCI Yeast Anticancer Drug Screen. Data for the rad14 strain (AID 159);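 also: 0% = growth of vehicle-treated control cultures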; conditions: S. cerevisiae rad14 strain growth inhibition, stronger effect = higher value
# Outline: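 Vehicle-treated cultures served as the baseline for growth inhibition of a DNA repair-mutant yeast strain exposed to each compound.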
# [3] = NCI Yeast Anticancer Drug Screen. Data for the sgs1 mgt1 strain (AID 161);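 also: 0% = growth of cultures given vehicle only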; conditions: S. cerevisiae sgs1 mgt1 strain, stronger effect = higher value
# Outline: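 Compounds are added to genetically altered yeast, and growth is compared with cultures given vehicle alone to give percent inhibition.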
# [4] = NCI Yeast Anticancer Drug Screen. Data for the CLN2oe strain (AID 163);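 also: 0% = growth of vehicle-only control cultures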; conditions: S. cerevisiae CLN2oe strain, stronger effect = higher value
# Outline: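 Compound-treated yeast; growth vs vehicle ctrl = % inhibition. Genetically altered strain (cell-cycle control).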
# [5] = NCI Yeast Anticancer Drug Screen. Data for the cln2 rad14 strain (AID 165);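 also: 0% = growth equal to vehicle treated cultures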; conditions: S. cerevisiae cln2 rad14 strain, stronger effect = higher value
# Outline: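 Growth inhibition, relative to vehicle-treated controls, is the read-out. The test organism is a yeast strain with defined genetic alterations, cln2 rad14.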
# [6] = NCI Yeast Anticancer Drug Screen. Data for the bub3 strain (AID 167); conditions: S. cerevisiae bub3 mutant strain, stronger effect = higher value
# Outline: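 Inhibition values come from growth of compound-treated mutant yeast normalised to vehicle-treated controls.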
# [7] = NCI Yeast Anticancer Drug Screen. Data for the mlh1 strain (AID 171);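 also: 0% = growth of vehicle-treated control cultures of the same strain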; conditions: S. cerevisiae mlh1 strain growth inhibition, stronger effect = higher value
# Outline: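 Compounds are applied to a genetically altered yeast strain, and its growth is compared with that of vehicle-treated cultures to give percent inhibition.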
# [8] = NCI Yeast Anticancer Drug Screen. Data for the sgs1 strain (AID 173);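 also: 0% = growth of vehicle-only control cultures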; conditions: S. cerevisiae sgs1 mutant, stronger effect = higher value
# Outline: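 Compounds applied to genetically altered yeast; growth compared with vehicle-treated cultures to give % inhibition.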
# [9] = NCI Yeast Anticancer Drug Screen. Data for the mlh1 rad18 strain (AID 175); conditions: S. cerevisiae mlh1 rad18 strain growth inhibition, stronger effect = higher value
# Outline: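 Cells of a genetically altered yeast strain, deficient in DNA damage repair, were treated with compound. Their growth was then compared with that of vehicle-treated cultures to give inhibition.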
# [10] = NCI Yeast Anticancer Drug Screen. Data for the rad18 strain (AID 177); conditions: S. cerevisiae rad18 mutant growth inhibition, stronger effect = higher value
# Outline: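 Compounds are applied to a repair-deficient yeast strain, and growth is compared with that of vehicle-treated cultures to give percent inhibition.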
# [11] = NCI Yeast Anticancer Drug Screen. Data for the rad52 strain (AID 147);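 also: 0% = growth of vehicle-treated control cultures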; conditions: S. cerevisiae rad52 mutant growth inhibition, stronger effect = higher value
# Outline: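 DNA repair-defective yeast; compound exposure; growth scored against vehicle controls.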
# [12] = NCI Yeast Anticancer Drug Screen. Data for the wt1 strain (AID 149);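 also: 0% = growth of vehicle-treated wt1 cultures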; conditions: S. cerevisiae wt1 strain (SPY 50644) growth inhibition, stronger effect = higher value
# Outline: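 Vehicle-normalised growth inhibition; strain wt1; compound exposure.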
# [13] = NCI Yeast Anticancer Drug Screen. Data for the rad50EPP+ strain (AID 151);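 also: 0% = growth of vehicle-treated control cultures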; conditions: S. cerevisiae rad50 mutant strain, stronger effect = higher value
# Outline: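 rad50EPP+ yeast treated with test compounds. Readout: growth vs vehicle control.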
# [14] = NCI Yeast Anticancer Drug Screen. Data for the mgt1 strain (AID 153); conditions: S. cerevisiae mgt1 mutant growth inhibition, stronger effect = higher value
# Outline: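 Growth inhibition relative to vehicle controls was scored for the mgt1 yeast strain after compound exposure.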
# [15] = NCI Yeast Anticancer Drug Screen. Data for the rad50 strain (AID 155);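 also: 0% = growth of vehicle-only cultures of the same strain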; conditions: S. cerevisiae rad50 strain growth inhibition, stronger effect = higher value
# Outline: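 A DNA repair-deficient yeast mutant serves as the test organism; compound-induced growth inhibition is calculated against vehicle-treated cells.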
# [16] = NCI Yeast Anticancer Drug Screen. Data for the wt2 strain (AID 169);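 also: 0% = growth of vehicle-treated yeast cultures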; conditions: S. cerevisiae wt2 strain growth inhibition, stronger effect = higher value
# Outline: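 Compound exposure of yeast; growth compared with vehicle controls; inhibition reported.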
# [17] = at 5.0 µM (retest, dose inferred, filed as 0.5)
# [18] = at 50.0 µM (retest, dose inferred, filed as 5.0)
structure (smiles),measurement,setting,value
O=c1ssc(=Nc2ccccc2)n1-c1ccccc1,growth inhibition,[1]; [17],-2% (inactive) and 5% (inactive)
same,growth inhibition,[1]; at 11.0 µM,-3% (inactive)
same,growth inhibition,[1]; at 33.0 µM,5% (inactive)
same,growth inhibition,[1]; [18],97% (active) and 98% (active)
same,growth inhibition,[1]; at 50.0 µM,99.8% (active) and 99.5% (active)
same,growth inhibition,[1]; at 100.0 µM,33% (inactive)
same,growth inhibition,[2]; at 1.2 µM,5% (inactive)
same,growth inhibition,[2]; at 3.7 µM,4% (inactive)
same,growth inhibition,[2]; at 11.0 µM,1% (inactive)
same,growth inhibition,[2]; at 33.0 µM,11% (inactive)
same,growth inhibition,[2]; at 100.0 µM,30% (inactive)
same,growth inhibition,[3]; [17],49% (inactive) and 27% (inactive)
same,growth inhibition,[3]; [18],99% (active) and 100% (active)
same,growth inhibition,[3]; at 50.0 µM,98.2% (active) and 99.3% (active)
same,growth inhibition,[4]; at 1.2 µM,2% (inactive)
same,growth inhibition,[4]; at 3.7 µM,-4% (inactive)
same,growth inhibition,[4]; at 11.0 µM,-4% (inactive)
same,growth inhibition,[4]; at 33.0 µM,7% (inactive)
same,growth inhibition,[4]; at 100.0 µM,30% (inactive)
same,growth inhibition,[5]; [17],-11% (inactive) and -1% (inactive)
same,growth inhibition,[5]; [18],86% (active) and 64% (inactive)
same,growth inhibition,[5]; at 50.0 µM,99.5% (active) and 66.2% (inactive)
same,growth inhibition,[6]; at 1.2 µM,-5% (inactive)
same,growth inhibition,[6]; at 3.7 µM,-9% (inactive)
same,growth inhibition,[6]; [17],12% (inactive) and 1% (inactive)
same,growth inhibition,[6]; at 11.0 µM,-7% (inactive)
same,growth inhibition,[6]; at 33.0 µM,6% (inactive)
same,growth inhibition,[6]; [18],99% (active) and 100% (active)
same,growth inhibition,[6]; at 50.0 µM,99.5% (active) and 99.7% (active)
same,growth inhibition,[6]; at 100.0 µM,37% (inactive)
same,growth inhibition,[7]; at 1.2 µM,7% (inactive)
same,growth inhibition,[7]; at 3.7 µM,4% (inactive)
same,growth inhibition,[7]; at 11.0 µM,2% (inactive)
same,growth inhibition,[7]; at 33.0 µM,17% (inactive)
same,growth inhibition,[7]; at 100.0 µM,48% (inactive)
same,growth inhibition,[8]; at 1.2 µM,-15% (inactive)
same,growth inhibition,[8]; at 3.7 µM,7% (inactive)
same,growth inhibition,[8]; at 11.0 µM,-6% (inactive)
same,growth inhibition,[8]; at 33.0 µM,34% (inactive)
same,growth inhibition,[8]; at 100.0 µM,79% (active)
same,growth inhibition,[9]; [17],75% (active) and 8% (inactive)
same,growth inhibition,[9]; [18],99% (active) and 82% (active)
same,growth inhibition,[9]; at 50.0 µM,95.4% (active) and 98.7% (active)
same,growth inhibition,[10]; at 1.2 µM,4% (inactive)
same,growth inhibition,[10]; at 3.7 µM,3% (inactive)
same,growth inhibition,[10]; at 11.0 µM,-1% (inactive)
same,growth inhibition,[10]; at 33.0 µM,13% (inactive)
same,growth inhibition,[10]; at 100.0 µM,47% (inactive)
Cc1c(C)c(C)c(CSC(=N)N)c(C)c1C,growth inhibition,[11]; at 1.2 µM,-23% (inactive)
same,growth inhibition,[11]; at 3.7 µM,-17% (inactive)
same,growth inhibition,[11]; at 11.0 µM,-12% (inactive)
same,growth inhibition,[11]; at 33.0 µM,36% (inactive)
same,growth inhibition,[11]; at 100.0 µM,98% (active)
same,growth inhibition,[12]; at 1.2 µM,-29% (inactive)
same,growth inhibition,[12]; at 3.7 µM,-32% (inactive)
same,growth inhibition,[12]; at 11.0 µM,-30% (inactive)
same,growth inhibition,[12]; at 33.0 µM,8% (inactive)
same,growth inhibition,[12]; at 100.0 µM,98% (active)
same,growth inhibition,[13]; at 1.2 µM,-55% (inactive)
same,growth inhibition,[13]; at 3.7 µM,-53% (inactive)
same,growth inhibition,[13]; at 11.0 µM,-79% (inactive)
same,growth inhibition,[13]; at 33.0 µM,-59% (inactive)
same,growth inhibition,[13]; at 100.0 µM,96% (active)
same,growth inhibition,[14]; at 1.2 µM,-52% (inactive)
same,growth inhibition,[14]; at 3.7 µM,-50% (inactive)
same,growth inhibition,[14]; at 11.0 µM,-50% (inactive)
same,growth inhibition,[14]; at 33.0 µM,6% (inactive)
same,growth inhibition,[14]; at 100.0 µM,98% (active)
same,growth inhibition,[15]; at 1.2 µM,-13% (inactive)
same,growth inhibition,[15]; at 3.7 µM,-10% (inactive)
same,growth inhibition,[15]; [17],46% (inactive)
same,growth inhibition,[15]; at 11.0 µM,-9% (inactive)
same,growth inhibition,[15]; at 33.0 µM,51% (inactive)
same,growth inhibition,[15]; [18],81% (active)
same,growth inhibition,[15]; at 50.0 µM,91.8% (active)
same,growth inhibition,[15]; at 100.0 µM,99% (active)
same,growth inhibition,[1]; at 1.2 µM,-74% (inactive)
same,growth inhibition,[1]; at 3.7 µM,-78% (inactive)
same,growth inhibition,[1]; [17],54% (inactive)
same,growth inhibition,[1]; at 11.0 µM,-69% (inactive)
same,growth inhibition,[1]; at 33.0 µM,31% (inactive)
same,growth inhibition,[1]; [18],86% (active)
same,growth inhibition,[1]; at 50.0 µM,93.5% (active)
same,growth inhibition,[1]; at 100.0 µM,98% (active)
same,growth inhibition,[2]; at 1.2 µM,-31% (inactive)
same,growth inhibition,[2]; at 3.7 µM,-27% (inactive)
same,growth inhibition,[2]; at 11.0 µM,-12% (inactive)
same,growth inhibition,[2]; at 33.0 µM,85% (active)
same,growth inhibition,[2]; at 100.0 µM,98% (active)
same,growth inhibition,[3]; [17],-4% (inactive)
same,growth inhibition,[3]; [18],100% (active)
same,growth inhibition,[3]; at 50.0 µM,93.3% (active)
same,growth inhibition,[4]; at 1.2 µM,-22% (inactive)
same,growth inhibition,[4]; at 3.7 µM,-18% (inactive)
same,growth inhibition,[4]; at 11.0 µM,-14% (inactive)
same,growth inhibition,[4]; at 33.0 µM,59% (inactive)
same,growth inhibition,[4]; at 100.0 µM,99% (active)
same,growth inhibition,[5]; [17],8% (inactive)
same,growth inhibition,[5]; [18],100% (active)
same,growth inhibition,[5]; at 50.0 µM,86.1% (active)
same,growth inhibition,[6]; at 1.2 µM,-23% (inactive)
same,growth inhibition,[6]; at 3.7 µM,-9% (inactive)
same,growth inhibition,[6]; [17],35% (inactive)
same,growth inhibition,[6]; at 11.0 µM,-10% (inactive)
same,growth inhibition,[6]; at 33.0 µM,55% (inactive)
same,growth inhibition,[6]; [18],99% (active)
same,growth inhibition,[6]; at 50.0 µM,83.2% (active)
same,growth inhibition,[6]; at 100.0 µM,98% (active)
same,growth inhibition,[16]; at 1.2 µM,-41% (inactive)
same,growth inhibition,[16]; at 3.7 µM,-38% (inactive)
same,growth inhibition,[16]; at 11.0 µM,-32% (inactive)
same,growth inhibition,[16]; at 33.0 µM,57% (inactive)
same,growth inhibition,[16]; at 100.0 µM,99% (active)
same,growth inhibition,[7]; at 1.2 µM,-35% (inactive)
same,growth inhibition,[7]; at 3.7 µM,-43% (inactive)
same,growth inhibition,[7]; at 11.0 µM,-17% (inactive)
same,growth inhibition,[7]; at 33.0 µM,77% (active)
same,growth inhibition,[7]; at 100.0 µM,98% (active)
same,growth inhibition,[9]; [17],44% (inactive)
same,growth inhibition,[9]; [18],78% (active)
same,growth inhibition,[9]; at 50.0 µM,92.3% (active)
same,growth inhibition,[10]; at 1.2 µM,-56% (inactive)
same,growth inhibition,[10]; at 3.7 µM,-55% (inactive)
same,growth inhibition,[10]; at 11.0 µM,-58% (inactive)
same,growth inhibition,[10]; at 33.0 µM,58% (inactive)
same,growth inhibition,[10]; at 100.0 µM,98% (active)
